This note sets out measurements from PubChem BioAssay (NCATS).

Test [1] is described as follows: qHTS assay to identify small molecule inhibitors of chordoma cells - UCH-2 (AID 1259356). Further: series mostly up to about 46 µM. On the technique in general: Quantitative high-throughput screening tests each substance at several concentrations.
The nature of test [2]: qHTS assay to identify small molecule inhibitors of chordoma cells - UCH-1 (AID 1259355). Further: nearly all actives have a fitted effect of over 55% in size. Further: potency means the concentration at half of the fitted maximal effect; series mostly up to about 46 µM. In a few lines:
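Seed 800 cells per well; incubate overnight at 37 C, 5% CO2. Add test compounds (15 concentrations), then the auranofin–topoisomerase-agent combination. Incubate 48hr, add CellTiter-Glo, wait 30min, read luminescence.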

Test [3] is described as follows: P-glycoprotein substrates identified in KB-8-5-11 adenocarcinoma cell line, qHTS therapeutic library screen (AID 1346987). Further: series mostly up to about 44 µM; nearly all actives have a fitted effect of over 65% in size. The essentials: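 Steps: plate 500 KB-8-5-11 cells/well in DMEM + 10% FCS (colchicine removed); pin compounds in dose-response; incubate 72 h, 37 degree C, 5% CO2; add CellTiter-Glo, 5 min; read luminescence.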

Results filed as inconclusive are left out. A call without a number means that no potency is given here. Calls of active or inactive are those of the source. The call rests on the fitted dose curve; in most records, active means well fitted curve in the direction sought with a large enough effect; inconclusive means small, poorly fitted or top-dose-only effect, or another doubt; inactive means no such curve, though single readings can be large; an effect the other way counts as inactive or inconclusive.

On to `C=C1C(=CC=C2CCC[C@@]3(C)[C@@H]2CC[C@H]3[C@H](C)CCCC(C)C)C[C@@H](O)C[C@@H]1O`, for which, in test [1], the Potency entry was “inactive”.

With `COc1ccc(C[C@H](N)C(=O)N[C@H]2[C@@H](O)[C@H](n3cnc4c(N(C)C)ncnc43)O[C@@H]2CO)cc1`, the Potency in test [2] is 11.2 µM (active). Further, the Potency result in test [3] is “inactive”.

Turning to `CO[C@@H]1[C@@H](O[C@@H]2O[C@H](C)[C@@H](O[C@H]3C[C@@](C)(O)[C@@H](OC(=O)CC(C)C)[C@H](C)O3)[C@H](N(C)C)[C@H]2O)[C@@H](CC=O)C[C@@H](C)C(=O)/C=C/C2OC2C[C@@H](C)OC(=O)C[C@H]1OC(C)=O` (some centres not stated), the Potency result in test [2] and in test [3] was “inactive” throughout.

For `C=CC1=C(C)C2=CC3=NC(=C(CC(=O)[O-])C4=NC(=C(C)C4=C([O-])[O-])C=c4[n-]c(c(C)c4CC)=CC1=N2)C(CCC(=O)[O-])C3C.[Cu+2].[Na+].[Na+].[Na+]` (configuration not stated), the Potency entry in test [1] is “inactive”.

`CCC(=O)NCCC1CCc2ccc3c(c21)CCO3` (configuration not stated): the Potency entry in test [1] is “inactive”.

For the molecule `CC(=O)Oc1c(C)cc(OCC(O)CNC(C)C)c(C)c1C` (configuration not stated), the Potency entry in test [1] and in test [3] was “inactive” each time.

`C[C@H](CCC(=O)O)[C@H]1CC[C@H]2[C@@H]3[C@H](O)C[C@@H]4C[C@H](O)CC[C@]4(C)[C@H]3CC[C@]12C`: the Potency entry in test [1] and in test [3] was “inactive” throughout.

Turning to `CC(=O)N(CC(C)C(=O)O)c1c(I)cc(I)c(N)c1I` (configuration not stated), the Potency result in test [1] and in test [3] was “inactive” in each case.

On to `C[C@]12CCC(=O)C=C1CC[C@@H]1[C@@H]2[C@@H](O)C[C@@]2(C)[C@H]1CC[C@]2(O)C(=O)COP(=O)(O)O`, for which the Potency entry in test [1] and in test [3] was “inactive” each time.

On to `CC1=CCC(C(C)(C)O)CC1` (configuration not stated), for which the Potency result in test [1] and in test [3] was “inactive” each time.
